# The supplement of paper PMC6555819
# Assays:
# Assay in all cases: PBM binding z-score (relative to random genomic background probes); higher = stronger binding; sequences stand for … in GC…GCGATTGACAGCGTAGAATGAAGG
# [1] = system: FXR:RXRa (NR concentration 270 nM, RXRa partner concentration 90 nM)
# Method in brief: (§1)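 For binding z-scores, the reference was random background probes on custom Agilent 4×180K protein-binding microarrays. These arrays were incubated 1 h with ligand-free nuclear receptor dimers in PBS pH 7.4, 2% milk, 0.02% Triton X-100, 1 mM DTT, 0.2 mg/mL BSA and 0.4 mg/ml salmon testes DNA. Fluorescence was scanned after antibody detection of each partner (one per run) and regression-normalized.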
# [2] = system: LXRa:RXRa (NR concentration 270 nM, RXRa partner concentration 90 nM)
# Method in brief: as §1
# [3] = system: LXRa homodimer (NR concentration 270 nM)
# Method in brief: as §1
# [4] = system: LXRb:RXRa (NR concentration 270 nM, RXRa partner concentration 90 nM)
# Method in brief: as §1
# [5] = system: LXRb homodimer (NR concentration 270 nM)
# Method in brief: as §1
# [6] = system: PPARa:RXRa (NR concentration 270 nM, RXRa partner concentration 90 nM)
# Method in brief: as §1
# [7] = system: PPARg:RXRa (NR concentration 180 nM, RXRa partner concentration 90 nM)
# Method in brief: as §1
# [8] = system: PPARg:RXRa 270nM:90nM, anti-RXR (NR concentration 270 nM, RXRa partner concentration 90 nM)
# Method in brief: as §1
# [9] = system: PPARg:RXRa 30nM:10nM, anti-RXR (NR concentration 30 nM, RXRa partner concentration 10 nM)
# Method in brief: as §1
# [10] = system: PPARg:RXRa 90nM:30nM, anti-RXR (NR concentration 90 nM, RXRa partner concentration 30 nM)
# Method in brief: as §1
# [11] = system: PPARg:RXRa DBDmut IVT, anti-RXR (DBD mutation: RXRa K156A/R161A, NR concentration 270 nM, RXRa partner concentration 90 nM)
# Method in brief: as §1
# [12] = system: PPARg:RXRa IVT, anti-PPARg (NR concentration 270 nM, RXRa partner concentration 90 nM)
# Method in brief: as §1
# [13] = system: PPARg DBDmut:RXRa IVT, anti-PPARg (DBD mutation: PPARg1 K132A/R137A, NR concentration 270 nM, RXRa partner concentration 90 nM)
# Method in brief: as §1
# [14] = system: PPARg DBDmut IVT, anti-PPARg (DBD mutation: PPARg1 K132A/R137A, NR concentration 270 nM)
# Method in brief: as §1
# [15] = system: PPARg homodimer (NR concentration 180 nM)
# Method in brief: as §1
# [16] = system: PXR:RXRa (NR concentration 270 nM, RXRa partner concentration 90 nM)
# Method in brief: as §1
# [17] = system: PXR homodimer (NR concentration 270 nM)
# Method in brief: as §1
# [18] = system: RARa:RXR (NR concentration 270 nM, RXRa partner concentration 90 nM)
# Method in brief: as §1
# [19] = system: RARa homodimer (NR concentration 270 nM)
# Method in brief: as §1
# [20] = system: RARb:RXRa (NR concentration 270 nM, RXRa partner concentration 90 nM)
# Method in brief: as §1
Sequence,PBM binding z-score [1],PBM binding z-score [2],PBM binding z-score [3],PBM binding z-score [4],PBM binding z-score [5],PBM binding z-score [6],PBM binding z-score [7],PBM binding z-score [8],PBM binding z-score [9],PBM binding z-score [10],PBM binding z-score [11],PBM binding z-score [12],PBM binding z-score [13],PBM binding z-score [14],PBM binding z-score [15],PBM binding z-score [16],PBM binding z-score [17],PBM binding z-score [18],PBM binding z-score [19],PBM binding z-score [20]
AGAAGGAGGGCAATGAGTTGATAGCACGGGTGGC,0.307,0.255,0.19,0.452,0.521,1.2,1.33,0.786,-0.173,0.451,3.57,2.64,0.99,-0.352,0.922,1.39,4.17,0.2,0.815,1.92
ATATGTAGGTTACATCCGGGCCATTCAGGCTATG,0.546,2.67,0.422,1.05,0.287,3.13,5.08,4.09,1.51,3.05,7.19,7.09,3.74,3.02,0.583,0.633,0.119,0.816,0.221,1.15
TAGCCTAGGTGATTCAGGGGCCAGTATAGAAAGC,-0.423,-0.634,-0.348,-0.094,-0.239,0.0128,0.0919,-0.199,-0.433,0.0704,0.201,0.666,-0.281,0.314,-0.16,-0.295,-0.446,0.184,-0.571,0.516
TCTTGTAGATCAATAGGGGTTAAGAAAGTGCGCT,1.29,4.13,0.187,2.93,0.868,2.7,0.337,2.1,2.94,2.42,2.59,1.26,1.26,1.11,1.01,3.87,0.265,2.8,0.509,1.2
ACTAGTTGGTTAGCTGAGGTCACACACAATTCGG,2.92,3.56,3.63,3.49,0.944,3.95,1.63,2.35,0.884,1.41,0.671,2.34,0.586,0.524,3.15,5.03,2.31,4.59,1.66,3.06
ATACCAAGGTGATAGTGAGGTCGTTGATACTAAC,1.53,1.39,0.943,1.4,0.0823,1.81,0.759,0.98,0.458,0.738,0.454,1.64,0.276,0.701,1.01,3.17,1.94,2.23,0.553,1.51
GCGACTGGGGCAAACCAGGTTACCATAAGGTTGG,0.393,0.174,-0.329,0.0865,-0.736,1.37,1.43,1.51,-0.386,0.602,4.47,3.82,-1.05,-0.639,-0.0869,0.736,-0.522,0.63,-0.483,0.961
CGTACTGGGCCAAGGTCATTGATCAGTCAAAGCA,3.11,3.03,1.23,3,-0.201,3.99,4.09,4.29,1.79,3.54,4.15,4.66,-0.787,-0.351,1.31,3.51,1.34,3.71,-0.0917,3.35
CCGAGTAGGTTATGGGGAATTCAGGCAACGGTGA,0.109,0.544,0.111,0.918,0.311,1.23,1.46,2.43,0.671,1.48,3.51,2.6,-0.221,0.307,1.64,0.204,0.469,0.654,0.587,0.784
AGAATTAGGTTAAGATCAGGGAAACAGAATACAT,0.832,0.821,0.412,0.748,0.359,2.94,3.33,2.93,1.28,2.24,6.07,5.8,2.12,1.83,1.72,0.514,0.846,0.922,1.26,1.03
TCGAGTAGGTTAGGGGCAATCAGAATGGCGTCGA,0.369,0.37,-0.18,0.715,-0.231,1.41,1.53,2.73,1.47,2.42,2.08,1.37,-0.745,-0.163,1.06,0.437,0.0887,0.347,-0.176,1.19
CATACAGGGTCAGCTAGGCCAGAGTAGGGACGGC,4.68,2.84,-0.378,2.27,0.142,4.64,3.58,3.06,0.957,2.2,1.4,2.5,0.615,1.03,1.25,1.89,-0.17,2.74,0.0717,4.31
CATATAGGGTCAGCTAGGCCAGAGTAGGGACGGC,4.43,3.32,-0.142,2.24,0.223,4.44,3.29,3.31,0.812,2.26,2.06,2.63,1.01,0.805,1.9,2.17,-0.332,3.31,0.466,3.96
TCAGACAGGGGAAGGTAACTCAGGTACGCAGTCG,0.82,1.65,0.166,1.3,0.859,0.994,0.622,2.06,3.77,2.68,2.26,0.171,0.134,-0.73,0.755,0.624,0.441,0.193,0.801,0.352
TCAGACGGGTGAAGGTAACTCAGGTACGCAGTCG,0.211,1.12,-0.137,0.138,-0.885,1.02,0.625,1.66,2.83,2.17,1.98,0.818,-0.457,-0.479,0.581,0.181,-0.137,0.411,-0.487,0.641
AGAATGAGGTTATACGTAGATCCGGGAAGAAAGT,1.84,1.4,-0.0656,1.27,-0.0516,3.09,1.65,2.1,0.93,1.68,3.81,2.11,0.942,0.253,0.53,0.73,0.508,1.02,0.0175,1.27
GGAACGAGGGGATTCGAGTTGATAGCATGGCGAT,-0.431,-0.53,-0.577,-0.641,-0.654,-0.413,0.315,-0.471,-0.474,-0.523,0.388,-0.0839,-1.62,-0.321,-1.3,0.0775,-0.14,-0.588,-0.71,-0.414
ACTCGGAGGACAAAGTTCAGAGCTACGCCAGTGA,1.48,1.83,1.79,0.868,-0.232,2.82,4.04,5.27,3.37,5.49,0.00289,1.33,-0.512,-0.633,1.27,1.98,1.2,1.47,0.278,2.97
CGTCCAAGGTCATAGGATGTCAGTGAAGACAGAT,7.4,5.86,1.1,4.02,0.568,5.6,4.69,5.42,1.9,3.95,3.22,3.9,1.13,0.513,2.45,4.69,1.15,4.58,0.89,5.08
GGAACGAGGGCAAGTTGGTAGCAGAGTTTGATGG,0.88,0.565,-0.29,0.202,-0.428,1.58,0.752,0.875,-0.334,0.0314,3.6,2.34,-0.479,-0.423,0.722,0.696,0.853,0.662,-0.182,2.79
CAAACTGGGTCACCGGAAGGTCAAAGTCCGCATG,5.54,5.51,3.33,5,0.871,5.73,9.06,7.43,4.95,7.29,8.13,8.83,1.41,0.892,6.19,5.57,1.27,6.73,0.623,4.9
CCTTACGGTTCACTCCAGGTTATAGCATCGGAGT,2.82,6.46,2.54,3.58,0.998,2.21,0.562,0.77,0.224,0.483,0.278,0.401,0.147,1.01,1.62,3.53,1.46,2.25,1.57,1.29
ATATGTAGGTTAGTTGGGGTCATTCAGACTAGGC,5,6.61,5.82,5.76,1.94,5.47,5.44,5.32,2.72,4.54,6.81,5.83,2.02,2.15,3.78,6.79,7.04,5.99,2.35,3.21
TCAGACAGGTTAAGGTAACTCAGGTACGCAGTCG,1.49,2.63,0.305,1.79,0.039,1.93,0.858,2.5,4.03,3.21,2.56,0.69,0.624,0.18,1.1,1.1,0.461,1.54,0.655,1.51
CCTTACGGGTCACGAGGTTATAGCGCGACGAGCG,7,4.91,0.435,3.79,-0.01,6.01,7.42,6.71,3.03,5.28,3.89,5.36,1.53,2.01,3.21,4.57,0.486,6.3,1.06,4.56
ACAGATAGGTGATGAAGGTAACTCAGGCTATCAT,-0.192,-0.132,-0.27,-0.29,-0.768,0.548,0.643,0.541,0.412,0.624,0.825,0.996,0.38,0.000268,0.111,0.00334,-0.296,0.286,0.188,0.11
